Where “and” joins values, the source holds several entries; their conditions need not be identical. Identical values can stand only once. About 83,000 compounds went through this panel and 20% of them were active in at least one assay; those are over-represented in the sample as a whole.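 Interpretation: 100, growth as untreated; towards 0, rising growth inhibition; 0, no net growth; 0 to -100, cell death. Compounds scoring below 10 were considered active.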 Unmarked numbers belong to inactive results. Calls of active or inactive are those of the source. Where a SMILES comes first, the peptide text is derived from it. The star is where a group is joined. Trt = c1ccc(C(c2ccccc2)(c2ccccc2)*)cc1; Cbz = O=C(OCc1ccccc1)*
What follows are compounds tested on SK-MEL-5 melanoma (assay: NCI-60 one-dose screen, 48 h (100 = growth as untreated, 0 = no growth, -100 = all killed)). Settings: 10 µM.
Method: Growth inhibition of the SK-MEL-5 human tumor cell line is measured as a screen for anti-cancer activity. Cells are grown in 96 well plates and exposed to the test compound for 48 hours. Compounds are tested at a single concentration, which is 10^-5 M for most compounds. The reported endpoint is percent growth (GI% or GIPRCNT), where numbers from 0 - 100% represent growth inhibition, and numbers from -100% - 0 represent cell death. For example, a value of 40 represents 60% growth inhibition. A value of 0 means no net growth occurred over the course of the experiment. A value of -40 indicates 40% of cells at the beginning of the experiment died by the end of the experiment. A value of -100 means all cells are dead at the end of the experiment.
NCI-60 Human Tumor Cell Lines Screen was performed using the standard one-dose NCI protocol, which is described in more detail at https://dtp.cancer.gov/discovery_development/nci-60/default.htm.
Compounds with GIPRCNT values below 10 were considered active. Activity score was based on GIPRCNT using the following formula: […]
Score is 0 for GIPRCNT values of 100 or above, 50 for GIPRCNT values of 0, and 100 for GIPRCNT values of -100.

Compound | growth
CN(C)C(=O)c1ccc(SC(=S)NCc2ccccc2)cc1 | 102%
COc1ccc(-c2cscc2N)cc1 | 48.8%
O=C(O)c1c(Cl)c(Cl)c(Cl)c(Cl)c1-c1c2cc(I)c(=O)c(I)c-2oc2c(I)c(O)c(I)cc12 | 107% and 110% and 96.1%
O=C(Nc1c(Cl)cccc1Cl)Oc1cccc2cccnc12 | 55.9%

Same assay, conditions: 10 µM unless noted

Compound | growth
Cc1ccnc(NC(c2ccccc2)c2ccc3cccnc3c2O)c1 (stereo not given) | 39.4%
CC(C)(C)c1ccc(O)c(C2CCCCC2)c1 | 96.3%
CCN(CC)CC(C)(C)C(=O)/C=C/c1ccc(Cl)c(Cl)c1 | 0.295% (active)
Cc1cc2nc(CS)[nH]c2cc1C | 87.7%
O=C(CC1(O)C(=O)Nc2c(Cl)ccc(Cl)c21)c1ccc(Cl)cc1Cl (stereo not given) | 100%
CCCCCCCCCCCCCCNCc1ccccc1 | 62.4%
CCCCCCCCCCCCCCCCCCOP(=O)([O-])OC1CC[N+](C)(C)CC1 | 38.7% and 20%
O=C1c2ccccc2C(=O)N1c1ccccc1 | 105%
C1=C(c2ccccc2)C(c2ccc(OCCN3CCCCC3)cc2)Oc2ccccc21 (stereo not given) | -95.5% (active)
O=C1OCc2cccc3cccc1c23 | 101%
Cc1ccnc2c1ccc1c(C)ccnc12 | 18.3%
CCC(CCCN(CC)CCc1ccccc1)OC(=O)c1cc(OC)c(OC)c(OC)c1 (stereo not given) | 91.3%
O=C(O)c1ccc2c3c(ncnc13)-c1ccccc1C2=O | -69.3% (active)
Cc1ccc(N=C=C(c2ccccc2)c2ccccc2)cc1 | 89.3%
O=C1NC(=O)/C(=C/C=C/c2ccccc2)S1 | 25%
CC(=O)Nc1cccc2cc(O)ccc12 | 113% and 117% and 106%

Compound | growth
COc1cc(/C=C(/C)C[N+](=O)[O-])ccc1O | 101%
NC1=CC(=O)c2ccccc2C1=O | 22.9%
O=C1c2ccccc2C(=O)c2sc(Nc3ccc(Cl)cc3)nc21 | 13%
Oc1c(Cl)cc(Cl)c2cccnc12 | 33.2% and 28.1%
COC(=O)C(CSC(c1ccccc1)(c1ccccc1)c1ccccc1)NC(=O)C(CC(N)=O)NC(=O)OCc1ccccc1 (stereo not drawn) (Cbz-Asn-Cys(Trt)-OMe; configuration not given here) | 14.1%
CNC(=O)N/N=C/c1ccc([N+](=O)[O-])o1 | 98.6%
Cn1c2c(c3ccccc31)CCN1C[C@@H]3CCCC[C@H]3C[C@@H]21 | -16.1% (active)
Cc1ccc2c(ccc3c[n+]4c5ccccc5ccc4n32)c1 | -81% (active)
O=C(Nc1ccc(F)cc1)ON=C1CCCCC1 | 99.6% [100 µM]
N#CSCC(=O)c1ccc(Cl)cc1 | 35.3%
CCOC(=O)c1c(C)[nH]c(CO)c1C | 99.1%
CC1SC(=S)N(c2ccc(Cl)cc2)C1=O (stereo not given) | 94.6% and 93.6%
CCN(CC)CCOc1ccc(-c2nc3cc(Cl)ccc3s2)cc1 | -38.5% (active)
CCCCCCCCCCCCCCCCOP(=O)([O-])OCC[N+](C)(C)C | 59.1%
Cc1cc(N)c2ccccc2[n+]1CCCCCCCCCC[n+]1c(C)cc(N)c2ccccc21 | -57.8% (active) and -99.9% (active)
Oc1ccc(/C=N/NC(=S)Nc2ccccc2)nc1 | -45.3% (active)

Same assay, conditions: 100 µM

Compound | growth
CN(C)C(=O)c1ccc(SC(=S)NCc2ccccc2)cc1 | -53.1% (active)
COc1ccc(-c2cscc2N)cc1 | 33.1%
O=C(O)c1c(Cl)c(Cl)c(Cl)c(Cl)c1-c1c2cc(I)c(=O)c(I)c-2oc2c(I)c(O)c(I)cc12 | 22.1%
O=C(Nc1c(Cl)cccc1Cl)Oc1cccc2cccnc12 | 14.4%

From PubChem BioAssay (NCI)
